An excerpt weighted towards active compounds, which were near 11% of everything screened.
JMJD2A Tudor inh = inhibitors of human JMJD2A Tudor domain; O75164; AlphaScreen JMJD2A-Tudor / H3K4me3 peptide binding; Potency, µM (doses to about 114 µM), without a hit: top-dose activity change, negative = inhibition, actives largely listed as inhibitors; 390,000 compounds, 4.4% hits; AID 504339; further: potency means the concentration at half of the fitted maximal effect; on the % scale 0 is the no-effect control and ±100 the full control effect; nearly all actives have a fitted effect of over 50% in size
L3MBTL1 inh = blocks human L3MBTL1. AID 485360. Potency, µM (titrated, usually from 57.1 µM), for inactives: at the highest dose activity, negative = inhibition, hits mostly inhibitors. AlphaScreen L3MBTL1–H3K9me1 peptide binding. 230,000 compounds, 0.66% hits; further: potency means the concentration at half of the fitted maximal effect; on the % scale 0 is the no-effect control and ±100 the full control effect; nearly all actives have a fitted effect of over 60% in size
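L3MBTL1 50 nM + b-AHA-H3(1-15)K9me1 75 nM, 30 min RT; compound added, 30 min RT; streptavidin donor/Ni-chelate acceptor beads 10 ug/mL each final, 30 min RT dark; AlphaScreen read.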
G9a inh = G9a (human) methyltransferase inhibition. G9a H3K9 monomethylation, AlphaScreen, 2 h. Potency, µM (highest dose often 102 µM), without a hit: at the highest dose activity, negative = inhibition, most hits filed as inhibitors. 350,000 compounds, 8.8% hits. AID 504332; further: potency means the concentration at half of the fitted maximal effect; on the % scale 0 is the no-effect control and ±100 the full control effect; nearly all actives have a fitted effect of over 75% in size
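G9a (20 nM) preincubated 15 min RT with compounds, then 500 nM biotinylated H3K9 peptide and 20 uM SAM added; 2 h RT reaction. Monomethyl-H3K9 product detected by AlphaScreen with anti-H3K9me1 antibody, streptavidin donor and anti-rabbit IgG acceptor beads.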
HP1b chromo inh = blocks HP1-beta chromodomain binding to methylated histone tails. Potency, µM (highest dose often 114 µM), for inactives: top-dose activity change, negative = inhibition, hits mostly inhibitors. P83916. 390,000 compounds, 0.56% hits. AID 540317. AlphaScreen HP1-beta / biotin-H3K9me3 peptide binding; further: potency means the concentration at half of the fitted maximal effect; nearly all actives have a fitted effect of over 70% in size
Target sequence (P83916 whole entry, looked up): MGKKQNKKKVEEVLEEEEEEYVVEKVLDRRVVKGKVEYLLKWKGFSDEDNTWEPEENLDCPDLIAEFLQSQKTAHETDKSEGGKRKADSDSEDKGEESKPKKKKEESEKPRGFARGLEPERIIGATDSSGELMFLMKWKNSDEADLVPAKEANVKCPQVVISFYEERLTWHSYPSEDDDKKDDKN
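HP1-beta protein (50 nM final) preincubated 30 min at room temperature with biotinylated H3(1-18)K9me3 peptide (50 nM) in PBS pH 7.4, 0.01% Tween-20, then compound added for 30 min. AlphaScreen streptavidin donor/nickel chelate acceptor beads (10 ug/mL final), 30 min dark, luminescence read.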
BAZ2B inh = inhibitors of human BAZ2B bromodomain; Q9UIF8; AlphaScreen BAZ2B-H3K14Ac peptide displacement; Potency, µM (doses to about 114 µM), inactives show top-dose activity change, negative = inhibition, actives largely listed as inhibitors; 360,000 compounds, 4.4% hits; further: potency means the concentration at half of the fitted maximal effect; on the % scale 0 is the no-effect control and ±100 the full control effect; nearly all actives have a fitted effect of over 60% in size
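Inhibition is scored as reduced AlphaScreen emission. The BAZ2B/b-H3(5-23)K14Ac complex (50 nM each) in PBS pH 7.4, 0.01% Tween-20 meets compound (up to 110 uM) for 30 min at RT before bead addition.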
PI5P4K alpha inh = inhibitors of human PI5P4K alpha; P48426; PI5P4Kalpha enzyme, ADP-Glo luminescence, 60 min; hits give low values; max response, %; 330,000 compounds, 1.2% hits; active means max response of -50% or lower; inconclusive means between -30% and -50%; inactive means -30% or higher; further: value at the top dose of about 77 µM; on the % scale 0 is the no-effect control and ±100 the full control effect
Target sequence (P48426 whole entry, looked up): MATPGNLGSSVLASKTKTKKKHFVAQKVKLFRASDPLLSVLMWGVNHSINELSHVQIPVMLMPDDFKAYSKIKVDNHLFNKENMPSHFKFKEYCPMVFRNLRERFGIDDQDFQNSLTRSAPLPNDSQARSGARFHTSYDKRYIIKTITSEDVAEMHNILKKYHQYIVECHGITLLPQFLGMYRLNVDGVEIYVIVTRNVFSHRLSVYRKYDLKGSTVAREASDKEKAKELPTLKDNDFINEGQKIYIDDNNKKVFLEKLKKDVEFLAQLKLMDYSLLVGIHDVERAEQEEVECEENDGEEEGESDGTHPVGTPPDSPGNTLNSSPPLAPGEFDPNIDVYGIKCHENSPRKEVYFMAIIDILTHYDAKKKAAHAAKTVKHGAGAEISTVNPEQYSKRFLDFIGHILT
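Luminescence from ADP-Glo served as readout of PI5P4Kalpha activity in a qHTS format. Reaction: enzyme, substrate, compound, ATP at 5 microM final, 60 min at RT.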
* = called active by the depositor; ? = inconclusive; · = not tested or not shown; [ ] = dose if it differs, or a comment. Unless noted, the call rests on the fitted dose curve; in most records, active means well fitted inhibition curve with a large enough effect; inconclusive means small, poorly fitted or top-dose-only effect; inactive means no such curve, though single readings can be large or run the other way.

SMILES	JMJD2A Tudor inh	L3MBTL1 inh	G9a inh	HP1b chromo inh	BAZ2B inh	PI5P4K alpha inh
CCOc1ccc(CN(C(=O)/C=C/c2ccco2)C2CCS(=O)(=O)C2)cc1 (configuration not stated)	-32%	·	45µM*	20%	?	-16
CCOC(=O)c1c(C)[nH]c(C)c1C(=O)COC(=O)/C=C/c1cccc(Cl)c1	?	-6%	-18%[59 µM]	?	?	0
Cc1ccc(NC(=O)CCS(=O)(=O)c2ccc(Br)cc2)nc1	20µM*	3%	8%	3%	8%	-27
Cc1ccc(N2C(=O)CS(=O)(=O)C23C(=O)Nc2ccccc23)cc1C (configuration not stated)	-11%	·	16µM*	21%	8%[57.1 µM]	·
CC(C)(C)OC(=O)NCc1nnc(-c2cc3ccccc3[nH]2)o1	-12%	·	·	·	·	·
CCCCc1ccc(C(=O)N/C(=C\c2ccc(C)cc2)C(=O)NC2CCCCC2)cc1	-21%	·	-50%[59 µM]	13%	0%	·
COc1ccc(N2CCN(C(=O)CN3C(=O)NC4(CCCc5ccccc54)C3=O)CC2)cc1 (configuration not stated)	-30%	-11%	40µM*	-12%	10%	7
Cc1ccccc1CN1CCCC(C(=O)N2CCCCC2)C1 (configuration not stated)	22µM*	·	25µM*	?	79µM*	-2
Cc1c(Cl)cccc1NS(=O)(=O)c1ccc2c(c1)C1C=CCC1C(c1ccc(C(=O)O)cc1)N2 (configuration not stated)	56µM*	7.9µM*	2.8µM*	50µM*	45µM*	-102*
O=C(CSc1ncn[nH]1)Nc1ccc(Cl)c(S(=O)(=O)N2CCOCC2)c1	-19%	·	50µM*	61%	·	6
Cc1ccc(-n2nc(-c3ccco3)cc2C(=O)O)cc1	-2%[11.4 µM]	·	?	5%	79µM*	-51*
COCCN1C(=O)C(=O)/C(=C(/O)c2ccc(C)cc2)C1c1ccccn1 (configuration not stated)	-35%	0%	50µM*	9%	-31%	2
O=C(CNS(=O)(=O)c1ccccc1)OCC(=O)c1ccc(Br)cc1	-9%	·	-10%	-13%	3%	-2
CCC1Oc2ccccc2N(CC(=O)NCc2cc(OC)ccc2OC)C1=O (configuration not stated)	-6%	·	7%[59 µM]	31%	-1%	·
Cc1ccccc1NS(=O)(=O)c1cc(C(=O)NCc2ccncc2)ccc1Cl	-5%	·	45µM*	42%	-24%	-2
CCN1CCN(C2=C(NS(=O)(=O)c3ccc(Br)cc3)C(=O)c3ccccc3C2=O)CC1	?	·	45µM*	-17%	45µM*	2
O=C(NCc1ccccc1)C12CC3CC(CC(C3)C1)C2	-20%	·	32µM*	27%	?	-3
O=C(O)C1CCN(Cc2cccnc2)CC1	1%	14%	?	20%	-32%	2
Nc1ccc(C=C2C=Cc3ccccc32)cc1	35µM*	·	·	?	·	24
Cc1[nH]n(-c2ccccc2)c(=O)c1N=Nc1cccc([N+](=O)[O-])c1	?	-3%	·	-9%	?	3
Cc1ccc(NC(=O)CSc2nc(N)c3c4c(sc3n2)CSC(C)(C)C4)cc1	-9%	-12%	19%[59 µM]	16%	-34%	-2
O=C1c2ccccc2C(O)(c2ccccc2)N1CCc1ccccc1 (configuration not stated)	-7%	-3%	26%	41%	0%	0
O=[N+]([O-])c1ccccc1NC(=S)N/N=C/c1ccc(O)c(O)c1	?	?	·	8.9µM*	10µM*	-63*
CC(C)CC1CC(C)(c2csc(NNC(=O)c3ccccc3)n2)OC1=O (configuration not stated)	-10%	·	45µM*	29%	0%	3
CCCC(=O)N(Cc1cc(=O)[nH]c2ccccc12)c1ccc(OC)cc1	-17%	·	?	8%[57 µM]	-3%	-20
SMILES	JMJD2A Tudor inh	L3MBTL1 inh	G9a inh	HP1b chromo inh	BAZ2B inh	PI5P4K alpha inh
Cc1nc2c(-c3ccccc3)c(C)[nH]n2c(=O)c1Cc1ccc(Br)cc1	-29%	·	46%[59 µM]	42%	-32%	·
CN1CCN(CCCNC(=O)c2ccc(Cn3c(=S)[nH]c4ccc(Br)cc4c3=O)cc2)CC1	?	-14%	32µM*	9%	?	0
Nc1ccc2nc(SCC(=O)c3ccccc3)sc2c1	-27%	·	45µM*	10%	?	-8
O=C(O)Cc1sc(NC2CCCCC2)nc1-c1ccc(Cl)cc1	-26%	·	40µM*	-1%	?	0
O=c1c2c3c(sc2nnn1Cc1ccc(F)cc1)CCCC3	34%	·	18%[59 µM]	67%	90%	·
COc1ccc(Cl)cc1NS(=O)(=O)c1ccc(S(=O)(=O)N2CCCC2)cc1	-8%	4%	8.9µM*	28%	-7%	·
CCOC(=O)c1cc(C#N)c(=S)[nH]c1C	40µM*	4%	10µM*	23%	-25%	-26
CCC1CCCCN1C(=O)c1sc(-n2nc(C)c(Cc3ccccc3)c2C)nc1C (configuration not stated)	-11%	·	7%[59 µM]	29%	0%	·
S=c1[nH]c2cc(Cl)c3cccnc3c2o1	-16%	12%	·	46%	7%	-53*
Fc1cccc(-n2ncc3c2ncn2nc(Cc4ccccc4)nc32)c1	-4%	·	-28%[59 µM]	24%	-4%	·
O=C(Oc1cccc2cccnc12)c1cccc([N+](=O)[O-])c1	50µM*	?	9%	2%	16µM*	1
O=C(C1=C(O)C(=O)N(CC2CCCO2)C1c1ccccc1F)c1ccco1 (configuration not stated)	-17%	·	40µM*	12%	-11%	2
Cc1ccccc1N=C1NC(=O)/C(=C/c2cccn2C)S1	40µM*	?	45µM*	?	?	?
CC(C)NC(=O)Cn1ncn2c(cc3cc(F)ccc32)c1=O	-12%	·	-6%[59 µM]	21%	5%	·
Cc1ccc(OCC(=O)Nc2cccc(O)c2)cc1C	-24%	23%	-7%[2.33 µM]	43%	63%	-5
CCOC(=O)c1cc(-c2ccccc2)n(CC(=O)N(C)c2ccc(OC)cc2)c1C	?	·	-49%[59 µM]	-9%	?	·
Cc1ccc(NC(=S)N(CCN(C)C)Cc2cccs2)c(C)c1	-5%	·	40µM*	-7%	-24%	-26
COC(=O)C1=C[C@@H](C(=O)OC)[C@@H]2C3=C(C(=O)C2(C)C)[C@H](C)n2c(=O)n(C)c(=O)n2[C@@H]3C1	-4%	·	·	38%	·	·
CCCCNc1c(-c2cccc(-c3ccc(OC)cc3)c2)nc2ccc(C)cn12	25µM*	-23%	10%[2.33 µM]	-14%	45µM*	-21
CC12CCC=CC1C(c1ccc3ccccc3c1C=Cc1ccccc1)N(Cc1ccccc1)C2=O (configuration not stated)	-36%	·	·	0%	·	·
